Experimental data from the supplement of paper PMC7366291.
Structures can show the parent of a compound that is named as a salt.

These compounds were tested on Danio rerio Tg(wt1b:EGFP) embryo, pronephros (assay: fraction of imaged embryos annotated as normal kidney; higher = less nephrotoxic; extreme values may be limits of the assay). Settings: 25 µM; exposure: 24-48 hpf.
Procedure, shortened: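 Dechorionated Tg(wt1b:EGFP) zebrafish embryos were exposed in 12-well plates to 25 μM compound in 0.5% DMSO, 5 mM HEPES-buffered E3 with 0.003% PTU, from 24 to 48 hpf at 28.5°C. Tricaine-anaesthetised larvae were oriented dorsally in agarose-filled 96-well plates, and pronephroi were imaged by widefield fluorescence (470 nm, 10 z-slices). Each embryo was manually annotated from maximum projections. The read-out is the fraction of embryos per treatment assigned to the normal-kidney category.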

| SMILES | fraction of imaged embryos annotated as normal kidney |
| --- | --- |
| CCCN[C@H]1CCc2nc(N)sc2C1 [Pramipexole dihydrochloride] | 0.833 |
| CCN(CC)CCNC(=O)c1cc(S(C)(=O)=O)ccc1OC [Tiapride hydrochloride] | 0.909 |
| COc1cc([S+](C)[O-])ccc1-c1nc2cccnc2[nH]1 (centres undefined) [Sulmazole] | 0.833 |
| CC(C)/N=c1\cc2n(-c3ccc(Cl)cc3)c3ccccc3nc-2cc1Nc1ccc(Cl)cc1 [Clofazimine] | 0.75 |
| CCOC(=O)NNc1nncc2ccccc12 [Todralazine hydrochloride] | 0.917 |
| Nc1nc(/C(=C/CC(=O)O)C(=O)N[C@@H]2C(=O)N3C(C(=O)O)=CCS[C@H]23)cs1 [Ceftibuten] | 1 |
| C[C@@H](O)[C@H]1C(=O)N2C(C(=O)O)=C(S[C@@H]3CN[C@H](C(=O)N(C)C)C3)[C@H](C)[C@H]12 [Meropenem] | 0.75 |
| Cc1cc(/C=C/c2ccc3cc(N(C)C)ccc3[n+]2C)c(C)n1-c1ccccc1 [Pyrvinium pamoate] | 0.833 |
| COc1cc(C(=O)NS(=O)(=O)c2ccccc2C)ccc1Cc1cn(C)c2ccc(NC(=O)OC3CCCC3)cc12 [Zafirlukast] | 1 |
| COc1ccc(CC(C)NCC(O)c2ccc(O)c(NC=O)c2)cc1 (centres undefined) [Formoterol fumarate] | 0.917 |
| OCCOCCN1CCN(C2=Nc3ccccc3Sc3ccccc32)CC1 [Quetiapine hemifumarate] | 0.917 |
| Nc1ccn([C@@H]2O[C@H](CO)[C@@H](O)[C@@H]2O)c(=O)n1 [Cytarabine] | 0.917 |
| Cc1ncc([N+](=O)[O-])n1CC(C)O (centres undefined) [Secnidazole] | 0.833 |
| CN(C)CCCN1c2ccccc2CCc2ccccc21 [Imipramine hydrochloride] | 0.75 |
| CCOC(=O)C1=C[C@]2(CC)CCCN3CCc4c(n1c1ccccc41)[C@@H]32 [Vinpocetine] | 0.909 |
| Clc1ccccc1CN1CCc2sccc2C1 [Ticlopidine hydrochloride] | 0.833 |
| c1ccc2[nH]c(-c3cscn3)nc2c1 [Tiabendazole] | 0.667 |

| SMILES | fraction of imaged embryos annotated as normal kidney |
| --- | --- |
| CC(C(=O)O)c1ccc(-c2ccccc2)c(F)c1 (centres undefined) [Flurbiprofen] | 0 |
| Clc1ccc(C(Cn2ccnc2)OCc2ccsc2Cl)c(Cl)c1 (centres undefined) [Tioconazole] | 0.417 |
| COc1ccc([C@@H]2Sc3ccccc3N(CCN(C)C)C(=O)[C@@H]2OC(C)=O)cc1 [Diltiazem hydrochloride] | 0.667 |
| CCN(CC)C(C)CN1c2ccccc2Sc2ccccc21 (centres undefined) [Ethopropazine hydrochloride] | 0.917 |
| O=C(O[C@@H]1C[C@@H]2C[C@H]3C[C@H](C1)N2CC3=O)c1c[nH]c2ccccc12 [Dolasetron mesilate] | 0.75 |
| COCCCOc1ccnc(C[S+]([O-])c2nc3ccccc3[nH]2)c1C (centres undefined) [Rabeprazole Sodium salt] | 0.75 |
| C[C@]12CCC(=O)C=C1CC[C@@H]1[C@@H]2[C@@H](O)C[C@@]2(C)[C@H]1CC[C@]2(O)C(=O)CO [Hydrocortisone base] | 0.5 |
| Clc1ccc(COC(Cn2ccnc2)c2ccc(Cl)cc2Cl)c(Cl)c1 (centres undefined) [Miconazole] | 0.0909 |
| CN(C)CCCN1c2ccccc2Sc2ccc(Cl)cc21 [Chlorpromazine hydrochloride] | 0.833 |
| CN(Cc1ccc(C(C)(C)C)cc1)Cc1cccc2ccccc12 [Butenafine Hydrochloride] | 0.909 |
| CCOc1cc(CC(=O)N[C@@H](CC(C)C)c2ccccc2N2CCCCC2)ccc1C(=O)O [Repaglinide] | 0.75 |
| NCCc1c[nH]cn1 [Histamine dihydrochloride] | 0.833 |
| CC1=C(/C=C/C(C)=C/C=C/C(C)=C\C(=O)O)C(C)(C)CCC1 [Isotretinoin] | 0 |
| COc1cc(C(=O)NC2CCCNC2)cc(OC)c1OC (centres undefined) [Troxipide] | 0.917 |
| C[C@]12C=CC(=O)C=C1CC[C@@H]1[C@@H]2[C@@H](O)C[C@@]2(C)[C@H]1CC[C@]2(O)C(=O)CO [Prednisolone] | 0.75 |
| CCCc1cc(C(N)=S)ccn1 [Prothionamide] | 0.917 |
| CC(C)OC(=O)CCC/C=C\C[C@@H]1[C@@H](CC[C@@H](O)CCc2ccccc2)[C@H](O)C[C@@H]1O [Latanoprost] | 0.833 |
